# Measured values published in the supplement of paper PMC8975748.
# Structures can show the parent of a compound that is named as a salt.
# Test system: Saccharomyces cerevisiae BY4741 SeMeCo community
# Assay: z-score of subpopulation abundance vs DMSO median, subpopulation auxotrophic for LUM; higher = larger share of this subpopulation than in DMSO controls
# Conditions: 10 µM; 24 h; SM minimal medium; subpopulation (auxotrophy): LUM
# Summary of the method: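 Scoring was based on each subpopulation's abundance, expressed as a z-score against the vehicle-well median. A Saccharomyces cerevisiae BY4741 community with four plasmids, each restoring one auxotrophy and encoding a distinct fluorescent protein, was pre-grown overnight to OD600 1.0, diluted to 0.3, and added at 70 µl to 384-well plates acoustically predosed with library drugs (10 µM final). It then grew 24 h in minimal SM medium before paraformaldehyde fixation and automated confocal microscopy, with single-auxotroph fluorescent strains setting thresholds and autofluorescence correction.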
row,SMILES,z-score of subpopulation abundance
1,Cc1onc(-c2c(F)cccc2Cl)c1C(=O)N[C@@H]1C(=O)N2[C@@H]1SC(C)(C)[C@@H]2C(=O)O [Flucloxacillin sodium],-0.02
2,Cc1ncc([N+](=O)[O-])n1CC(O)CCl (centres undefined) [Ornidazole],-0.87
3,OC(CCCN1CCCCC1)(c1ccccc1)c1ccccc1 [Diphenidol HCl],-0.35
4,Cc1ccccc1OCC(O)CO (centres undefined) [Mephenesin],-0.39
5,CC(C)c1c(C(=O)Nc2ccccc2)c(-c2ccccc2)c(-c2ccc(F)cc2)n1CC[C@@H](O)C[C@@H](O)CC(=O)O [Atorvastatin Calcium],4.29
6,C[C@@H](O)[C@H]1C(=O)N2C(C(=O)[O-])=C(SC3Cn4cnc[n+]4C3)[C@H](C)[C@H]12 (some centres undefined) [Biapenem],-0.49
7,CO/N=C(\C(=O)N[C@@H]1C(=O)N2C(C(=O)OC(C)OC(C)=O)=C(COC(N)=O)CS[C@H]12)c1ccco1 (some centres undefined) [Cefuroxime axetil],-0.64
8,Cc1cc(=O)n(-c2ccccc2)n1C [Antipyrine],0.02
9,Oc1c(Cl)cc(Cl)c2cccnc12 [Chloroxine],17.1
10,CC1(C)CC[C@]2(C(=O)O)CC[C@]3(C)C(=CC[C@@H]4[C@@]5(C)CC[C@H](O)C(C)(C)[C@@H]5CC[C@]43C)[C@@H]2C1 [Oleanolic Acid],0.78
11,CCOC(=O)C1=C(C)NC(C)=C(C(=O)OC)C1c1cccc(Cl)c1Cl (centres undefined) [Felodipine],-4.09
12,O=C1CCc2cc(OCCCCc3nnnn3C3CCCCC3)ccc2N1 [Cilostazol],-0.52
13,Cc1nnc(SCC2=C(C(=O)O)N3C(=O)[C@@H](NC(=O)Cn4cc(Cl)c(=O)c(Cl)c4)[C@H]3SC2)s1 [Cefazedone],-1.02
14,O=c1cc(-c2ccc(O)c(O)c2)oc2cc(O)cc(O)c12 [Luteolin],0.16
15,CN1C[C@@H]2C[C@H]1CN2c1cc2c(cc1F)c(=O)c(C(=O)O)cn2C1CC1 [Danofloxacin Mesylate],-0.46
16,CC(=O)Oc1ccccc1C(=O)O [Aspirin],-0.25
17,Cc1noc(NS(=O)(=O)c2ccc(N)cc2)c1C [Sulfisoxazole],1.7

row,SMILES,z-score of subpopulation abundance
1,O=C(NCCO[N+](=O)[O-])c1cccnc1 [Nicorandil],-0.44
2,O=C1C(CC[S+]([O-])c2ccccc2)C(=O)N(c2ccccc2)N1c1ccccc1 (racemic) [(+/-)-Sulfinpyrazone],0.05
3,CCn1cc(C(=O)O)c(=O)c2cc(F)c(N3CCN(C)CC3)cc21 [Pefloxacin Mesylate],0.18
4,CN(C)CCC=C1c2ccccc2CCc2ccccc21 [Amitriptyline HCl],-0.91
5,COc1ccccc1OCC(O)CN1CCN(CC(=O)Nc2c(C)cccc2C)CC1 (centres undefined) [Ranolazine],0.49
6,COc1cc(C(C)=O)ccc1OCCCN1CCC(c2noc3cc(F)ccc23)CC1 [Iloperidone],0.9
7,Nc1ccc(S(=O)(=O)Nc2ccccn2)cc1 [Sulfapyridine],-0.73
8,CN1CC(=O)N2[C@H](c3ccc4c(c3)OCO4)c3[nH]c4ccccc4c3C[C@@H]2C1=O [Tadalafil],1.95
9,CCOC(=O)C1=C[C@@H](OC(CC)CC)[C@H](NC(C)=O)[C@@H](N)C1 [Oseltamivir Phosphate],-0.21
10,O=C(c1ccc(OCCN2CCCCC2)cc1)c1c(-c2ccc(O)cc2)sc2cc(O)ccc12 [Raloxifene HCl],-0.24
11,N#CC(c1ccc(Cl)cc1)c1c(Cl)cc(-n2ncc(=O)[nH]c2=O)cc1Cl (centres undefined) [Diclazuril],-0.7
12,O=C1NCC2(CCN(CCc3ccccc3)CC2)O1 [Fenspiride HCl],-0.59
13,CCCN[C@H]1CCc2nc(N)sc2C1 [Pramipexole dihydrochloride],-0.25
14,O=C(O)c1ccccc1O [Salicylic acid],-0.79
15,CCCOc1ccc(C(=O)OCCN(CC)CC)cc1N [Proparacaine HCl],-0.49
16,CCOc1ccc2ccccc2c1C(=O)N[C@@H]1C(=O)N2[C@@H]1SC(C)(C)[C@@H]2C(=O)O [Nafcillin Sodium],0.08
17,CC(C)(O/N=C(\C(=O)N[C@@H]1C(=O)N2C(C(=O)[O-])=C(C[n+]3ccccc3)CS[C@H]12)c1csc(N)n1)C(=O)O [Ceftazidime],0.05
